Bioassay records from PubChem BioAssay.
Tb PYK inh: qHTS of Trypanosoma Brucei Inhibitors; TbPYK enzyme, Kinase-Glo Plus ATP luminescence, 45 min; Potency, µM (series often up to 76.8 µM), usual class: inhibitors; 410,000 tested, 0.12% active; AID 624173, 2012; also: nearly all actives have a fitted effect of over 50% in size
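Activity of T. brucei pyruvate kinase was followed by Kinase-Glo Plus luminescence after the enzyme reacted 45 min at room temperature with 130 uM ADP (final) and substrate. Test compounds were added before ADP at multiple concentrations.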
FMDV antiviral: High Throughput Screening for Foot and Mouth Disease Virus Antivirals | FMDV antiviral cell-based qHTS | Potency, µM (top dose mostly 57.9 µM), actives largely listed as inhibitors | 410,000 tested, 1.2% active | AID 1159524, 2015; calls by dose curve; tested in HEK293T cells; also: read-out not given here; nearly all actives have a fitted effect of over 45% in size
HCMV inh: qHTS Assay for inhibitors of the human cytomegalovirus (HCMV) | HFF cells, HCMV-luciferase reporter, 72 h; hits give low values | activity change, negative = inhibition, % at 57.5 µM | 410,000 tested, 4.5% active | AID 1259415, 2018; in the data active = activity change below about -60%; inconclusive = no clear call, values can overlap the other calls; inactive = above about -39%
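Steps: HFFs plated, 16 h 37C; compounds added; HCMV-luciferase added to MOI 1 PFU/cell; 72 h 37C; OneGlo reagent, 5 min room temperature; luminescence read, normalized to controls.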
Sm TGR inh: qHTS Assay for the Inhibitors of Schistosoma Mansoni Peroxiredoxins. Schistosoma mansoni thioredoxin glutathione reductase (TGR), Q962Y6. Potency, µM (doses to about 114 µM), usual class: inhibitors. purified TGR, DTNB reduction, TNB absorbance 405 nm. 360,000 tested, 3% active; also: nearly all actives have a fitted effect of over 60% in size
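Kinetic colorimetric format: TGR-catalysed, NADPH-driven DTNB reduction monitored via TNB absorbance. Enzyme dispensed at 20 nM; compound exposure 15 min at room temperature before reaction start.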
RE007 growth inh: qHTS Assay for Inhibitors of the HIV-1 protein Vpr | Potency, µM (top dose mostly 92.2 µM), most hits filed as inhibitors | AID 651644, 2012 | S. pombe RE007 Vpr strain, BacTiter-Glo ATP luminescence, 24 h | 360,000 tested, 0.21% active; active = well fitted falling curve with a large enough effect; inconclusive = small, poorly fitted or top-dose-only effect; inactive = no such curve, though single readings can be large or run the other way; also: nearly all actives have a fitted effect of over 50% in size
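Fission yeast RE007 carrying one integrated HIV-1 vpr copy, seeded at OD 0.01 in PMG+AL medium with 23 nL pinned compound. Grown 24 h at 30 degrees; viability read by BacTiter-Glo luminescence after 5 min.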
FBPA Giardia inh: qHTS Assay for Inhibitors of Fructose-1,6-bisphosphate Aldolase from Giardia Lamblia. 290,000 tested, 0.71% active. Potency, µM (highest dose often 59.6 µM), usual class: inhibitors. purified Giardia FBPA. A8B2U2. AID 2451, 2010; also: nearly all actives have a fitted effect of over 55% in size
Target sequence (A8B2U2 whole entry, looked up): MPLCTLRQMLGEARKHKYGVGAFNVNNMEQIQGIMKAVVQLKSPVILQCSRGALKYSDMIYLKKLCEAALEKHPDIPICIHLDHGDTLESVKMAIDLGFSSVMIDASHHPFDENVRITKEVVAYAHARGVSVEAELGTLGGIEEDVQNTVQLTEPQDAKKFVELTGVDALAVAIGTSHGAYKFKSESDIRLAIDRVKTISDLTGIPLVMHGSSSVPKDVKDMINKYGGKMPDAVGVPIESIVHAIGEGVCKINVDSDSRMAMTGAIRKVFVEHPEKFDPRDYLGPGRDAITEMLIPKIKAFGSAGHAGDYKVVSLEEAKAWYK
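Giardia FBPA (40 nM reagent) was preincubated 10 min at RT with compound (up to 57.5 uM final), then substrate plus GAPDH/TPI/NAD/arsenate coupling system with diaphorase/resazurin was added; resorufin fluorescence (525/598 nm) was read after 20 min.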
Hits are given with their value; n = inactive; u = inconclusive; x = no result shown; ! = not confirmed by another sample; [ ] = dose if it differs, or a comment. In the library only some 7.7% were active in any assay of this set; here they are far more common. Unless noted, calls follow the shape of the dose curve; as a rule, active = well fitted curve in the direction sought with a large enough effect; inconclusive = small, poorly fitted or top-dose-only effect, or another doubt; inactive = no such curve, though single readings can be large; an effect the other way counts as inactive or inconclusive.

SMILES	Tb PYK inh	FMDV antiviral	HCMV inh	Sm TGR inh	RE007 growth inh	FBPA Giardia inh
O=C(CCCN1C(=O)c2ccccc2C1=O)Oc1ccc(F)cc1	n	n	n	n	n	n
CCC(=O)N1CCc2cc(S(=O)(=O)CCC(=O)N3CCN(c4ccc(Cl)cc4)CC3)ccc21	n	u	-77!	n	n	x
Cc1ccc(CNC(=O)CN2C(=O)COc3ccc(S(=O)(=O)N4CCC(C)CC4)cc32)cc1	n	n	n	n	x	x
CCOC(=O)c1scc(-c2ccccc2)c1S(=O)(=O)N1CCN(c2ccc(Cl)cc2)CC1	u	n	n	n	x	x
O=C(Cc1ccc([N+](=O)[O-])cc1)Nc1ccc(Br)cn1	n	n	-61.2	n	n	n
N#C/C(=C\c1ccc2c(c1)OCO2)C(N)=S	n	n	n	n	n	n
O=C(Nc1nnc(-c2ccco2)s1)C1CC1	n	n	n	44.7µM	n	n
COc1ccc(N=C2S/C(=C\c3cc(C)n(C)c3C)C(=O)N2C)cc1	n	n	n	50.1µM	n	n
Nc1nonc1C(=O)NCCNCc1ccccc1OCc1ccccc1F	n	u	n	u	n	n
O=C(NC(Cc1ccccc1)C(=O)O)/C(=C/c1ccccc1)NC(=O)c1ccc(Br)o1 (stereo unspecified)	n	n	n	n	n	n
COc1ccccc1NC(=O)CSc1c2c(nc3ccccc13)CCC2	n	u	n	n	n	n
COc1ccc(N2CCN(C(=S)NCCc3ccccc3)CC2)cc1	n	n	n	x	n	x
COc1cccc(NC(=O)CN2C=NS(=O)(=O)c3ccccc32)c1	n	n	n	n	x	x
CC(=O)Nc1ccc(SCCN2CCN(CCc3ccccc3)CCC2=O)cc1	x	x	x	x	x	n
CN(C)c1c2ccccc2nc2c(F)c(F)c(F)c(F)c12	n	28.2µM	x	n	n	n
CC(C)C(=O)Nc1nnc(NC(=S)Nc2ccccc2)s1	n	n	n	25µM	n	n
CCCS(=O)(=O)c1ncc(Cl)c(C(=O)N2CCN(c3ccc(OC)cc3)CC2)n1	n	n	-103	11µM	x	x
CCCCCCC[C@@H](C/C=C/CCC(=O)N(C)C/C(=C/Cl)C/C(=C\C(=O)N1C[C@H](O)CC1=O)OC)OC	n	32µM	n	x	n	x
COc1cc2c(=O)[nH]c3cc([N+](=O)[O-])ccc3c2cc1[N+](=O)[O-]	n	n	-94	x	n	x
CC(=O)/C(C#N)=C1\NC(=O)C(Cc2ccccc2)S1 (stereo unspecified)	n	n	-99	n	n	n
O=C1C(Nc2cccc(O)c2)=C(N2CCCCC2)C(=O)c2ccccc21	n	x	n	10µM	n	u
O=C(O)/C=C/C(O)c1ccc(Cl)cc1 (stereo unspecified)	n	n	n	25.1µM	n	n
COc1ccc(C(=O)CCNc2cccc(Cl)c2)cc1	n	n	n	45µM	n	n
O=C(O)c1nccnc1C(=O)Nc1ccccc1-c1ccccc1	n	n	n	n	n	n
Cc1cccc2cc(C#N)c(NCc3ccccc3)nc12	n	n	n	n	n	18µM
SMILES	Tb PYK inh	FMDV antiviral	HCMV inh	Sm TGR inh	RE007 growth inh	FBPA Giardia inh
CCOC(=O)C1CCN(C(=O)COc2ccc(N(C)S(=O)(=O)c3cccs3)cc2)CC1	n	u	n	n	n	n
CC(C)[C@@]1(NC(=O)[C@H]2C[C@H]3c4cccc5[nH]cc(c45)C[C@@H]3N(C)C2)O[C@]2(O)[C@H]3CCCN3C(=O)CN2C1=O (tested in a mixture with another compound)	n	x	x	x	x	x
O=[N+]([O-])c1cc(-c2ccccc2)cc([N+](=O)[O-])c1O	n	u	-87	x	n	x
CCOC(=O)c1c2c3c(cccc3n(C)c1=O)C(=O)c1ccccc1-2	n	n	n	n	n	n
CCOC(=O)c1ccc(CN(Cc2ccccc2C)S(=O)(=O)c2ccc(C(C)(C)C)cc2)cc1	n	n	n	n	x	x
CCN(CC(=O)NCc1cccs1)C(=O)CCCOc1ccccc1	n	n	n	n	n	x
O=C(Nc1cccc(NC(=O)c2ccccc2Cl)c1)c1cccs1	n	n	-81.5	n	n	n
COc1ccc(-c2nn(C)c3sc(C(=O)Nc4cc(OC)c(OC)c(OC)c4)cc23)cc1OC	n	n	-98	n	x	x
CN(C)c1nc(-c2ccoc2)nc2ccccc12	x	n	x	x	x	n
CC(S)C(=O)NCC(=O)O (stereo unspecified)	n	x	x	x	x	n
O=C(Nc1ccc2c(c1)Cc1cc([N+](=O)[O-])ccc1-2)C(F)(F)F	n	n	u	x	n	x
CC12CCC=CC1C(c1ccc3ccccc3c1Br)N(Cc1ccccc1)C2=O (stereo unspecified)	x	x	x	x	x	n
CC(Sc1nc(-c2ccco2)nc2c1c(=O)n(C)c(=O)n2C)C(=O)O (stereo unspecified)	n	n	n	39.8µM	n	n
COc1ccc(-n2cc(-c3ccccc3)c3c(Nc4ccc(OC)c(OC)c4)ncnc32)cc1	n	n	u	n	x	x
O=C(O)CCc1ccc(-c2ccc(Cl)cc2)o1	u	n	n	5µM	n	n
Cc1ccc(N=C2NC(=O)S/C2=C\c2ccco2)cc1	n	n	n	n	n	n
CC(=O)C(=Cc1ccc(C(=O)O)cc1)C(C)=O	n	n	n	n	n	n
CC(C)CNC(=O)c1coc(=O)c(Br)c1	x	u	-77	n	n[3.69 µM]	n
Cc1ccc(N=c2c([N+](=O)[O-])nn(-c3ccc4c(c3)OCCO4)n2O)c(Cl)c1	x	x	x	4.47µM	x	n
